Screens (PubChem BioAssay)
A selection: hits, their analogues and other compounds. The true share with any hit is near 4.9%.
dFosB activator: activators of mouse delta FosB homodimer; purified delta FosB, TAMRA-CDK5 oligo fluorescence polarization; percent of positive-control signal above neutral wells; activation, % at 25 µM; P13346; actives 0.99% (n = 340,000);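 active means mean activation above about 17%, with every replicate also reaching it, limit read from the data, passing the limit was not always enough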
Target sequence (P13346 whole entry, looked up): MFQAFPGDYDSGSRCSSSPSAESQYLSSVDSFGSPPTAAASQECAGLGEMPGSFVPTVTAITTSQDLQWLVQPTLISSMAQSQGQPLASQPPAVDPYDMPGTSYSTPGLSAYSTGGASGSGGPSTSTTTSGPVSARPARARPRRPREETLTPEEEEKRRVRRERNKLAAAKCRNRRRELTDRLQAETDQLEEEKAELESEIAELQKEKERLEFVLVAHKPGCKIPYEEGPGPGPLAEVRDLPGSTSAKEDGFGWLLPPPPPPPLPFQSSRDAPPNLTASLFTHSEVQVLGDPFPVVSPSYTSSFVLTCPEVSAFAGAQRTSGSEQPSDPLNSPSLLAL
HSF1 inhib: HSF1 inhibition; NIH3T3-HGL HSE-luciferase, MG132-induced, luminescence 8 h; stronger effect = lower value; activity change, negative = inhibition, % at 7.5 µM (by protocol); actives 0.77% (n = 300,000); AID 2098;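 active means more than half of replicate wells show activity change below -50%, luminescence cut by over half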;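 further: luciferase reports HSF-1 transcriptional activity via heat shock element; 0% = median of DMSO wells and -100% = zero luminescence signal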
HSP90 refold inh: inhibitors of HSP90 luciferase refolding in rabbit reticulocyte lysate; inhibition, % at 5.6 µM; AID 1789; luciferase refolding luminescence, 3 h; actives 0.91% (n = 290,000);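 active means inhibition above the screen-wide mean plus 3 SD, computed separately per campaign, cut at about 16% in these data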;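 further: 0% = DMSO wells and 100% = 60 µM geldanamycin wells; inhibitors lower the luminescence because luciferase stays unfolded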
MPTP inh: permeability transition pore inhibition | isolated mouse mitochondria, Ca2+ swelling absorbance, 30 min | inhibition, % at 10 µM | actives 1.4% (n = 360,000);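 active means inhibition of 50% or more, scaled per plate between neutral and stimulator controls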;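 further: 0% = DMSO wells given calcium and 100% = 1 mM EGTA wells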
HSF1 activator: increases HSF-1 driven luciferase reporter signal | NIH3T3-HGL HSF-1 luciferase reporter, MG132, 8 h; 100% = twice DMSO control signal | activation, % at 9 µM | actives 1.7% (n = 300,000) | AID 504408;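 active means mean replicate activation of at least 50% with a set share of replicates each reaching 50%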;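 further: 0% = median of the neutral control wells and 100% = twice that signal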
Platelet DG rel: platelet dense granule release activity; human platelet-rich plasma, SFLLRN dense granule ATP release, luminescence; inhibition, %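 (compounds screened at 7.5 µM in platelet-rich plasma)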; actives 0.22% (n = 300,000); AID 1663;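 active means mean replicate score, as percent of positive control, at or above 50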
Active calls of the source: *; nt = no result shown.

SMILES | dFosB activator | HSF1 inhib | HSP90 refold inh | MPTP inh | HSF1 activator | Platelet DG rel
CC1Cc2nc(SCC(=O)Nc3ccc4c(c3)OCO4)n(Cc3ccccc3)c(=O)c2S1 (stereo not drawn) | -7 | 55 | -4 | 0 | 78* | -2
CC(=O)Oc1cc2c(cc1Cl)C(c1cccs1)CC1(CC(C)(C)NC(=S)N1)O2 (stereo not drawn) | 3 | -3 | 2 | 0 | -11 | -6
Cc1ccc(C(=O)Nc2ccc3nc(C)sc3c2)s1 | -16 | 33 | -2 | -2 | 56* | 4
CC(C)N1CCc2c(sc(NC(=O)c3cc4cc([N+](=O)[O-])ccc4s3)c2C(N)=O)C1 | 48* | -2 | -3 | 1 | -21 | 3
Cc1ccc(-c2nc3ncccn3c2Nc2ccccc2C)o1 | 1 | 19 | 0 | 2 | 57* | 1
CC(C)c1ccc(OCC(=O)N2CCCCCC2)c(Br)c1 | -2 | 61 | -4 | 2 | 101* | 4
COc1ccc(OC)c(CN(CCN2CCOCC2)C(=O)Nc2cccc(Cl)c2)c1 | 0 | 1 | 0 | 0 | -5 | 9
COCc1cccc(-c2csc(C(C)(O)c3cccc(F)c3)n2)c1 (stereo not drawn) | nt | nt | nt | 2 | nt | nt
Cc1ccc(S(=O)(=O)N(CC(=O)c2ccccc2)C(=O)N2CCN(C)CC2)cc1 | 3 | -3 | nt | -3 | 7 | 3
Cc1cc(NC(=O)CSc2nc3c(sc4ccccc43)c(=O)n2CCCN2CCOCC2)n[nH]1 | -20 | 41 | 2 | -1 | 64* | 5
COc1ccc(C=O)cc1Cn1c(=O)n(CCC(=O)NCc2ccco2)c(=O)c2sccc21 | 94* | 4 | 4 | 1 | -5 | -2
O=C1NC(=O)C2(CCC(C(=O)O)C2)N1 (stereo not drawn) | 10 | -8 | -1 | -1 | 5 | 50*
C(#CCN1CCCC1)CC(c1ccccc1)c1ccccc1 | 6 | -7 | 2 | 14 | -6 | -1
COc1ccccc1NC(=O)c1ccc(COc2ccccc2OC)o1 | -2 | 6 | 3 | 2 | 5 | -1
CCOc1ccc(/C=C/C(=O)c2ccccc2)cc1OC | -2 | 32 | -1 | 3 | 63* | 5
CCc1cccc(CC)c1NC(=S)N1CCn2cccc2C1c1cccnc1 (stereo not drawn) | -5 | -55* | 5 | 0 | -65 | -4
COc1cc(C(O)P(=O)(OC2CCCCC2)c2ccc(N(C)C)cc2)cc(OC)c1OC (stereo not drawn) | -5 | 28 | 0 | -1 | 57* | -6
O=C1S/C(=C/c2ccc(N3CCOCC3)o2)C(=O)N1Cc1ccc(F)cc1 | -4 | 103 | 1 | 3 | 155* | 5
CCOC(=O)c1nn(-c2ccc(C)cc2)c(=O)cc1OCC(=O)Nc1cc(C)ccc1OC | 0 | -1 | nt | 4 | 31 | 13
COc1c(Br)cc(Br)cc1C(=O)O | -1 | 87 | 1 | 1 | 112* | 2
Cc1cc(NC(=O)c2cc(-c3ccncc3)nc3c(C)cccc23)no1 | -11 | -3 | 2 | -1 | -10 | -16
Cc1ccc(NC(=O)c2ccc(S(=O)(=O)NCc3cccnc3)cc2)c(C)c1 | -1 | 7 | -2 | 0 | 27 | -9
COC(=O)[C@H](CC(C)C)NC(=O)Nc1ccccc1F | 5 | 2 | 3 | 1 | 3 | 6
O=C1CC(c2ccccc2)CC(O)=C1C=Nc1ccc(Cl)cc1 (stereo not drawn) | -3 | 104 | 2 | 1 | 141* | -13
CC(=O)O[C@]1(C(C)=O)CC[C@H]2[C@@H]3C=CC4=CC(=O)C=C[C@]4(C)[C@H]3CC[C@@]21C | -10 | 56 | -1 | -1 | 109* | 2
O=C(CC1C=Cc2ccccc2N1C(=O)c1ccccc1)c1ccccc1 (stereo not drawn) | -7 | 24 | 1 | 0 | 71* | 1
COc1ccccc1Nc1cc(C)nc(Nc2ccccc2OC)n1 | -4 | nt | nt | 0 | nt | nt
O=C(Nc1cccc(Cl)c1)C1CCCN(S(=O)(=O)c2ccc(F)cc2)C1 (stereo not drawn) | -7 | 44 | -2 | -2 | 89* | 7
